# Measured values taken from PubChem BioAssay AID2625 (National Center for Advancing Translational Sciences (NCATS), 2010).
# Inconclusive results are not listed. The source made the active and inactive calls. Calls come from the whole dose curve; as a rule, active = well fitted curve in the direction sought with a large enough effect; inconclusive = small, poorly fitted or top-dose-only effect, or effect the other way, or another doubt; inactive = no such curve, though single readings can be large or run the other way.
# Target: Pyruvate kinase PKLR (Homo sapiens) (UniProt P30613)
# Sequence (P30613 whole entry, looked up): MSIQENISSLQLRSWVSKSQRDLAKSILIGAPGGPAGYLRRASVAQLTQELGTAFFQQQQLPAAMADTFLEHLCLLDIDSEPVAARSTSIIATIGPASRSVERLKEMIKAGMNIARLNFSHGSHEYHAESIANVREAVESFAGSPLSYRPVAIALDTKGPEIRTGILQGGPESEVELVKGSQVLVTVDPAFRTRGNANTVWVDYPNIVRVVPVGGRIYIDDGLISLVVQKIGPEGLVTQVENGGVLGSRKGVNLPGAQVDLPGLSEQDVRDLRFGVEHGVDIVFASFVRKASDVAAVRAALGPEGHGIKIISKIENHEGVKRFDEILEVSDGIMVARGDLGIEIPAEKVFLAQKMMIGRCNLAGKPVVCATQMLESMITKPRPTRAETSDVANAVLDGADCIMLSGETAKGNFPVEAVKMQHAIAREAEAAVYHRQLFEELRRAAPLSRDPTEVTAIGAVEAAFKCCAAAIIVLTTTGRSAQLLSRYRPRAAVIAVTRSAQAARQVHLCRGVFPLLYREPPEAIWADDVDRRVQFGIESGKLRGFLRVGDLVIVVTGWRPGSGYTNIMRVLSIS
# Experiment: Secondary LDH Assay for Activators of Human Liver Pyruvate Kinase: for Probe SAR
# Settings: purified hPK-L, LDH-coupled NADH fluorescence kinetic; series mostly up to 58.2 µM
# Summary of the method: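 Kinetic LDH-coupled read-out: NADH fluorescence loss followed every 30 s for 3–6 min gave initial rates. Reaction: 10 nM human liver PK, 0.1 mM PEP, 4 mM ADP, 0.2 mM NADH, 50 mM Tris-Cl pH 8.0; activation normalised to fructose-bis-phosphate.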
row,Compound,outcome
1,O=C1c2ccccc2C(=O)N1c1cccc2ccncc12,inactive
2,Cc1ccc(NS(=O)(=O)c2ccc3c(c2)CCC(=O)N3)cc1C,inactive
3,O=C1CCc2cc(S(=O)(=O)NCc3ccccc3)ccc2N1,inactive
4,O=C1c2ccccc2C(=O)N1Cc1ccncc1,inactive
5,O=C1CCc2cc(S(=O)(=O)Nc3cccnc3)ccc2N1,inactive
6,O=C1c2ccccc2C(=O)N1c1ccccn1,inactive
7,O=C1c2ccccc2C(=O)N1c1cccc(O)c1,inactive
8,O=C1c2ccccc2C(=O)N1Cc1cccnc1,inactive
9,Cc1ccc(NS(=O)(=O)c2cccc(F)c2)cc1C,inactive
10,O=C1c2ccccc2C(=O)N1Cc1ccccc1,inactive
11,COc1cccc(N2C(=O)c3ccccc3C2=O)n1,inactive
12,CSc1cc2c(s1)c1cnn(Cc3cccc(N)c3)c(=O)c1n2C,inactive
13,O=S(=O)(c1ccc2c(c1)OCCO2)N1CCN(S(=O)(=O)c2c(F)cccc2F)CC1,inactive
14,O=C1CCc2cc(S(=O)(=O)Nc3cccc4ccccc34)ccc2N1,inactive
15,Nc1cc(S(=O)(=O)N2CCN(S(=O)(=O)c3ccc4c(c3)OCCO4)CC2)ccn1,inactive
16,Cc1ccc(NS(=O)(=O)c2cc3c(cc2F)NC(=O)CC3)cc1Cl,inactive
17,Cc1ccc(NS(=O)(=O)c2ccc(Cl)cc2)cc1C,inactive
18,Cc1ccc(NS(=O)(=O)c2cccc(Cl)c2)cc1C,inactive
19,O=C1CCc2cc(S(=O)(=O)Nc3ccncc3)ccc2N1,inactive
20,Cc1ccc(NS(=O)(=O)c2cc3c(cc2N2CCCCC2)NC(=O)CC3)cc1C,inactive
21,Cc1ccc(NS(=O)(=O)c2ccc(N3CCCC3=O)cc2)cc1C,inactive
22,CC(=O)N1CCCc2cc(S(=O)(=O)Nc3ccc(C)c(C)c3)ccc21,inactive
23,Cc1ccc(NS(=O)(=O)c2cc3c(cc2N(C)C)CCC(=O)N3)cc1C,inactive
24,O=C1CCc2cc(S(=O)(=O)Nc3ccc(-c4ccccc4)cc3)ccc2N1,inactive
25,CN=c1nc(-c2ccccc2)n(-c2ccccc2)s1,inactive
